Measurements taken from PubChem BioAssay AID720541 (National Center for Advancing Translational Sciences (NCATS), 2013).
The campaign covered roughly 1,300 compounds. About 420 (32%) were called active. Not shown: some 32% with an inconclusive outcome. Some of the results follow. Unmarked numbers belong to inactive results. The call rests on the fitted dose curve; in most records, active means well fitted inhibition curve with a large enough effect; inconclusive means small, poorly fitted or top-dose-only effect; inactive means no such curve, though single readings can be large or run the other way.

Target: C-terminal-binding protein 1 (Homo sapiens) (UniProt Q13363)
Experiment: qHTS for Inhibitors of the Phosphatase Activity of Eya2: Carboxyl-terminal binding protein (CtBP) Counterscreen for Cherry-picked Compounds; further: nearly all actives have a fitted effect of over 65% in size
Details: purified protein-protein binding, AlphaScreen, 3 h; series mostly up to 46.1 µM; activity change, negative = inhibition: at the top concentration
Procedure, shortened: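 Cherry-picked compounds (final 2.5 nM–46 uM) were incubated 2 h at RT with 25 nM CtBP-6xHIS and 25 nM GST-E1A. Alpha beads (20 ug/mL) were then added for 1 h, light-protected; DMSO and E1A peptide inhibitor wells set the normalization.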
On the % scale 0 is the no-effect control and ±100 the full control effect; potency means the concentration at half of the fitted maximal effect.

Row | SMILES | activity change, negative = inhibition [%] | Potency
1 | O=C(NC1CC1)c1ccc2nc(-c3ccco3)c(-c3ccco3)nc2c1 |  | 8.49 µM (active)
2 | O=C(O)/C=C/C(=O)Nc1ccc2c(c1)C(=O)c1ccccc1C2=O |  | 7.57 µM (active)
3 | CC1CN(C(=O)c2cc(S(=O)(=O)N(C)c3ccc(F)cc3)ccc2Cl)CC(C)O1 (stereo unspecified) | 1.04 | 
4 | COc1ccc(Nc2nc(-c3c(C)nc4ncccn34)cs2)cc1 |  | 2.69 µM (active)
5 | Cc1ccc(NC(=O)c2ccc3c(c2)OCO3)cc1S(=O)(=O)N1CCOCC1 |  | 8.49 µM (active)
6 | COc1cc(C(C(=O)NC2CCCCC2)N(C(=O)Cc2c[nH]c3ccccc23)c2ccc(C)cc2)cc(OC)c1OC (stereo unspecified) | -17 | 
7 | COc1ccc(NC(=O)COc2cccc3c2CCN(C)C3=O)c(OC)c1 |  | 8.49 µM (active)
8 | O=C(COC(=O)c1cc(-c2cccnc2)nc2ccccc12)Nc1ccc(F)cc1F | -12.7 | 
9 | COc1ccc(-c2csc(Nc3ccc(S(N)(=O)=O)cc3)n2)cc1OC |  | 15.1 µM (active)
10 | Cc1ccc(SCc2nc(N)nc(Nc3ccccc3C)n2)cc1C | -16.7 | 
11 | CN(C)CCNc1ccc2ncn3c4ccc(O)cc4c(=O)c1c23 |  | 1.9 µM (active)
12 | c1ccc(CSc2ccc3nnc(-c4ccccn4)n3n2)cc1 |  | 13.5 µM (active)
13 | COc1cc(OC)c(NC(=O)CN(C)S(=O)(=O)c2ccc(-c3ccc(=O)[nH]n3)s2)cc1Cl |  | 6.01 µM (active)
14 | Nc1ccc2c(c1Cl)C(=O)c1ccc(N)c(Cl)c1C2=O |  | 6.01 µM (active)
15 | COc1ccc(-c2nnc(NC(=O)c3ccc(S(=O)(=O)N(C)CC4CCCO4)cc3)o2)c(OC)c1 (stereo unspecified) |  | 16.9 µM (active)
16 | COC(=O)c1ccc(NC(=O)c2ccc3c(c2)C(=O)N(Cc2cccnc2)C3=O)cc1 | 0.063 | 
17 | CCOC(=O)CN1C(=O)/C(=C2\SC(=S)N(NC(=O)c3cccnc3)C2=O)c2ccccc21 |  | 13.5 µM (active)
18 | COc1ccc(N2CCN(C(c3cccs3)C(C)NC(=O)c3ccc4c(c3)OCO4)CC2)cc1 (stereo unspecified) | 56 | 
19 | CN(C)c1ccc(N=Nc2ccnc3ccccc23)cc1 |  | 2.13 µM (active)
20 | Cc1ccc(C(=O)Oc2ccc3ccc(=O)oc3c2)cc1 | -3.56 | 
21 | Cc1ccc(S(=O)(=O)NN2C(=O)/C(=C/c3cccc(F)c3)SC2=S)cc1 | -16.6 | 

Row | SMILES | activity change, negative = inhibition [%] | Potency
22 | CC1(C)CC(=O)C=C(c2ccc(COC(=O)c3cc(F)cc(F)c3)cc2)C1=O | -21.6 | 
23 | Cc1cccc(C)c1OCc1cc(C(=O)N2CCN(c3ccccc3)CC2C)no1 (stereo unspecified) | 1.7 | 
24 | CCOC(=O)C1CCCN(C2=C(NS(=O)(=O)c3ccc(Br)cc3)C(=O)c3ccccc3C2=O)C1 (stereo unspecified) |  | 12 µM (active)
25 | COc1ccc(-c2cn(Cc3ccc4c(c3)C(=O)c3ccccc3C4=O)nn2)cc1 | -4.47 | 
26 | COc1cc(N)c(Cl)cc1C(=O)N[C@H]1CCN(CCCOc2ccc(F)cc2)C[C@H]1OC | 6.45 | 
27 | O=C(NCc1ccccc1)c1ccc2nc(-c3ccco3)c(-c3ccco3)nc2c1 |  | 16.9 µM (active)
28 | Cc1ccc(S(=O)(=O)N2CCOCC2)cc1NC(=O)CSc1nnc2cc(C)c3ccccc3n12 |  | 13.5 µM (active)
29 | CCNc1ccc2noc3c2c1C(=O)c1ccccc1-3 |  | 7.57 µM (active)
30 | CCOCCCNC(=O)c1cc2sc(Cl)cc2n1CC | -5.54 | 
31 | COc1ccccc1Nc1nc(-c2ccc3c(c2)NC(=O)CO3)cs1 | 7.27 | 
32 | O=C1C(NS(=O)(=O)c2cccs2)=C(N2CCN(Cc3ccccc3)CC2)C(=O)c2ccccc21 |  | 10.7 µM (active)
33 | COc1ccc(C(=O)Nc2ccc3nc(C)sc3c2)cc1S(=O)(=O)N1CCOCC1 |  | 21.3 µM (active)
34 | Cc1ccc(C(O)c2ncc(-c3ccc4ccccc4c3)[nH]2)cc1F (stereo unspecified) | -28.8 | 
35 | Cc1[nH]c2ccc(C(=O)OC(C)C(=O)N(C)c3ccccc3)cc2c1C (stereo unspecified) | -24.1 | 
36 | Cc1cccc(C#Cc2ccccc2)n1 | 29 | 
37 | COc1ccccc1-c1noc2c1C(=O)N(Cc1cn(-c3ccc(Cl)cc3)nn1)CC2 | -9.35 | 
38 | COc1cc2c(cc1OC)-c1cc(Nc3ccccc3)nc(=O)n1CC2 |  | 6.75 µM (active)
39 | O=C(O)CSCc1nc2cccnc2n1C1CCCCC1 | -5.89 | 
40 | O=S(=O)(Nc1nccs1)c1ccc(NCc2cc(Br)cc(Br)c2O)cc1 |  | 1.9 µM (active)
41 | COc1ccc(N2CCN(C(c3ccco3)c3sc4nc(C)nn4c3O)CC2)cc1 (stereo unspecified) | -20.4 | 
42 | O=C(/C=C\c1ccccc1)Oc1cccc2cccnc12 |  | 3.38 µM (active)

Row | SMILES | activity change, negative = inhibition [%] | Potency
43 | CCOC(=O)c1c(NC(=O)/C=C/C(=O)O)sc(C)c1-c1ccc(Cl)cc1 | -19.5 | 
44 | NC(=O)c1c(NC(=O)c2ccc(N3C(=O)CCC3=O)cc2)sc2c1CCCC2 |  | 0.478 µM (active)
45 | O=C(NNC(=O)c1cc2cc(Br)ccc2oc1=O)c1ccc(O)cc1 | 24.4 | 
46 | O=C(O)C1=NN(c2cc(Cl)c(S(=O)(=O)O)cc2Cl)C(=O)C1 | -1.01 | 
47 | Cc1ccccc1NC(=O)C1CCN(C(=O)N2CCOc3ccccc32)CC1 | -1.23 | 
48 | O=C(Nc1nc2ccc(F)cc2s1)C1=NN(c2ccccc2)C(=O)CC1 | -3.84 | 
49 | COc1cnc(-c2ccccn2)nc1Oc1ccc(C(C)(C)C)cc1 |  | 3.38 µM (active)
50 | O=C(O)c1cc(-c2ccc(/C=C3\NC(=O)N(c4ccc(Cl)cc4)C3=O)o2)ccc1Cl |  | 8.49 µM (active)
51 | Cc1ccc(-c2nc3ccccc3s2)cc1NC(=S)NC(=O)/C=C/c1ccco1 | 4.31 | 
52 | O=C(/C=C/c1ccc(O)c(O)c1)OC(Cc1ccc(O)c(O)c1)C(=O)O (stereo unspecified) | -4.19 | 
53 | CN(C)c1ccc(C(CNS(=O)(=O)c2ccc(F)c(F)c2)c2c[nH]c3ccccc23)cc1 (stereo unspecified) | -19.8 | 
54 | CCOc1cc(/C=C2/NC(=O)NC2=O)cc(Br)c1OCc1ccc(C(=O)O)cc1 | -28.6 | 
55 | COc1ccc(NC(=O)c2[nH]c(C)c(C(C)=O)c2C)cc1Cl | -22.9 | 
56 | Cc1cc(C)c2c(/C=C/c3ccc(N(C)C)cc3)ccnc2c1 |  | 13.5 µM (active)
57 | Nc1nc2nn(-c3ccccc3)nc2c(=O)[nH]1 |  | 6.01 µM (active)
58 | CC(=O)c1cccc(-c2cnc3c(NC=O)cc(-c4ccc(N(C)C)cc4)cn23)c1 | -31.8 | 
59 | CCc1ccc2nc(N(CCN(C)C)C(=O)c3ccc4ncsc4c3)sc2c1 | -26.6 | 
60 | Cc1cccn2c(=O)c3cc(S(=O)(=O)c4ccc(F)cc4)c(=N)n(Cc4ccco4)c3nc12 | 2.11 | 
61 | CNc1ccc(C=C2c3ccccc3-c3ccccc32)cc1 |  | 12 µM (active)
